Measured values reported in PubChem BioAssay AID1159580 (chemical genetic matrix, 2015).
Several values for one entry are separate records, joined by “and”; a condition that tells them apart may be missing. Equal values may be shown once. About 2,000 (36%) of roughly 5,500 compounds were called active. Another 18% or so got no clear call; they are omitted. Cut-off read from the data, not from the text of the source: active = normalized growth mostly below about 0.91 (no sharp cut-off); inconclusive = no clear call, values can overlap the other calls; inactive = mostly above about 0.92. Some of the results follow.

Test: chemical genetic growth profiling, strain panel (AID 1159580);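 note: tested at 20 µM; growth read once vehicle control cultures reached saturation at 30 °C; 1 = growth at the plate median or of vehicle wells; lower values mean less growth of the strain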
Conditions: S. cerevisiae deletion strains, growth OD

Measured: normalized growth

CC(C)/C(O)=C1/C(=O)O[C@@H](c2ccoc2)[C@]2(C)C(O)[C@@H](O)[C@@]34OC5(C)OC67CC(C)(C(O)[C@]6(O)[C@@H](O)[C@]3(O5)C12)[C@H](CC(=O)O)[C@]74C (stereo partly drawn)
inactive: locus YAL021C, strain ccr4, active compounds read low 0.945 | locus YAL026C, strain drs2, active compounds read low 1.01 | locus YAL030W, strain snc1, active compounds read low 0.979 | locus YBL061C, strain skt5, active compounds read low 1.01 | locus YBR009C, strain hhf1, active compounds read low 0.993 | locus YBR021W, strain FUR4, active compounds read low 0.991 | locus YBR023C, strain chs3, active compounds read low 0.992 | locus YBR171W, strain sec66, active compounds read low 1.01 | locus YBR229C, strain ROT2, active compounds read low 1 | locus YBR231C, strain swc5, active compounds read low 1.03 | locus YBR279W, strain paf1, active compounds read low 0.997 | locus YCL011C, strain gbp2, active compounds read low 0.975 | locus YCL016C, strain dcc1, active compounds read low 0.982 | locus YCL029C, strain bik1, active compounds read low 0.997 | locus YCL061C, strain MRC1, active compounds read low 0.998 | locus YCL069W, strain vba3, active compounds read low 0.981 | locus YCR088W, strain abp1, active compounds read low 0.994 | locus YDL005C, strain med2, active compounds read low 0.985 | locus YDL035C, strain GPR1, active compounds read low 0.993 | locus YDL040C, strain nat1, active compounds read low 0.995 | locus YDL074C, strain BRE1, active compounds read low 1 | locus YDL101C, strain DUN1, active compounds read low 1.01 | locus YDL185W, strain tfp1, active compounds read low 1.02 | locus YDL192W, strain arf1, active compounds read low 1.01 | locus YDR001C, strain nth1, active compounds read low 0.974 | locus YDR069C, strain doa4, active compounds read low 1.02 | locus YDR101C, strain arx1, active compounds read low 0.986 | locus YDR137W, strain rgp1, active compounds read low 0.992 | locus YDR150W, strain NUM1, active compounds read low 0.965 | locus YDR159W, strain sac3, active compounds read low 1.06 | locus YDR162C, strain NBP2, active compounds read low 1.01 | locus YDR195W, strain ref2 0.974 | locus YDR297W, strain sur2, active compounds read low 1.01 | locus YDR318W, strain mcm21, active compounds read low 1.01 | locus YDR334W, strain swr1, active compounds read low 0.988 | locus YDR335W, strain msn5, active compounds read low 0.987 | locus YDR388W, active compounds read low 1 | locus YDR392W, strain spt3, active compounds read low 0.933 | locus YDR502C, strain sam2, active compounds read low 1.01 | locus YEL003W, strain gim4, active compounds read low 1.01 | locus YEL037C, strain rad23, active compounds read low 0.99 | locus YEL061C, strain CIN8 (second series), active compounds read low 0.985 | locus YER015W, strain faa2, active compounds read low 1.01 | locus YER016W, strain bim1, active compounds read low 0.998 | locus YER110C, active compounds read low 1.01 | locus YER111C, strain swi4, active compounds read low 0.981 | locus YER155C, strain BEM2 (second series), active compounds read low 1.04 | locus YER155C, strain BEM2, active compounds read low 1 | locus YER167W, strain BCK2, active compounds read low 0.996 | locus YFR010W, strain ubp6, active compounds read low 1.01 | locus YGL078C, strain dbp3, active compounds read low 1.02 | locus YGL086W, strain mad1, active compounds read low 1 | locus YGL167C, strain pmr1, active compounds read low 0.993 | locus YGL173C, strain kem1, active compounds read low 1.02 | locus YGL227W, strain vid30, active compounds read low 0.993 | locus YGL240W, strain doc1, active compounds read low 1.02 | locus YGL248W, strain PDE1, active compounds read low 0.997 | locus YGL253W, strain hxk2, active compounds read low 1.01 | locus YGR135W, strain pre9, active compounds read low 1.02 | locus YGR229C, strain SMI1, active compounds read low 0.991 | locus YGR252W, strain gcn5, active compounds read low 0.988 | locus YHR013C, strain ard1, active compounds read low 0.976 | locus YHR027C, strain rpn1, active compounds read low 0.994 | locus YHR030C, strain SLT2, active compounds read low 0.951 | locus YHR079C, strain IRE1 (second series), active compounds read low 1.01 | locus YHR079C, strain IRE1, active compounds read low 0.984 | locus YHR094C, strain hxt1, active compounds read low 1.01 | locus YHR129C, strain ARP1, active compounds read low 0.999 | locus YHR142W, strain chs7, active compounds read low 0.945 | locus YHR200W, strain rpn10, active compounds read low 1.01 | locus YIL066C, strain RNR3, active compounds read low 0.991 | locus YIL073C, strain SPO22, active compounds read low 1.06 | locus YIL125W, strain kgd1, active compounds read low 1 | locus YIR030C, strain dcg1, active compounds read low 1.01 | locus YJL092W, strain hpr5, active compounds read low 0.989 | locus YJL095W, strain BCK1 (second series), active compounds read low 1 | locus YJL095W, strain BCK1, active compounds read low 1.03 and 0.971 | locus YJL115W, strain asf1, active compounds read low 0.977 | locus YJL129C, strain trk1, active compounds read low 0.997 | locus YJL134W, strain LCB3, active compounds read low 0.993 | locus YJL154C, strain vps35, active compounds read low 0.98 | locus YJL164C, strain tpk1, active compounds read low 0.958 | locus YJL166W, strain qcr8, active compounds read low 1 | locus YJL168C, strain set2, active compounds read low 1.01 | locus YJL187C, strain SWE1 (second series), active compounds read low 1.01 | locus YJR066W, strain TOR1, active compounds read low 0.926 | locus YJR075W, strain HOC1, active compounds read low 1 | locus YKL009W, strain mrt4, active compounds read low 1.02 | locus YKL068W, active compounds read low 0.999 | locus YKL085W, strain MDH1 (second series), active compounds read low 1.01 | locus YKL085W, strain MDH1, active compounds read low 1.01 | locus YKL160W, strain elf1, active compounds read low 0.962 | locus YKL190W, strain CNB1, active compounds read low 0.986 | locus YKR001C, strain vps1, active compounds read low 1.01 | locus YKR026C, strain gcn3, active compounds read low 0.994 | locus YKR091W, strain srl3, active compounds read low 0.991 | locus YLL001W, strain dnm1, active compounds read low 0.973 | locus YLL026W, active compounds read low 0.992 | locus YLL041C, strain sdh2, active compounds read low 0.985 | locus YLR027C, strain aat2, active compounds read low 0.999 | locus YLR039C, strain RIC1, active compounds read low 1.06 | locus YLR058C, strain SHM2, active compounds read low 1.01 | locus YLR102C, strain apc9, active compounds read low 0.998 | locus YLR113W, strain HOG1, active compounds read low 0.997 | locus YLR221C, strain rsa3, active compounds read low 1.05 | locus YLR258W, strain gsy2, active compounds read low 0.998 | locus YLR262C, strain YPT6 (second series), active compounds read low 0.979 | locus YLR262C, strain YPT6, active compounds read low 1.1 | locus YLR268W, strain sec22, active compounds read low 0.999 | locus YLR320W, strain mms22, active compounds read low 1.04 | locus YLR330W, strain CHS5, active compounds read low 1 | locus YLR342W, strain FKS1 (second series), active compounds read low 0.985 | locus YLR342W, strain FKS1, active compounds read low 0.995 | locus YLR357W, strain rsc2, active compounds read low 1.01 | locus YLR370C, strain arc18, active compounds read low 0.977 | locus YLR371W, strain rom2, active compounds read low 1.01 | locus YLR384C, strain iki3, active compounds read low 0.997 | locus YLR418C, strain cdc73, active compounds read low 1.03 | locus YML016C, strain PPZ1, active compounds read low 1.01 | locus YML032C, strain rad52, active compounds read low 1.01 | locus YML120C, strain ndi1, active compounds read low 0.973 | locus YML124C, strain tub3, active compounds read low 1.02 | locus YMR058W, strain fet3, active compounds read low 1 | locus YMR078C, strain ctf18, active compounds read low 1.02 | locus YMR125W, strain sto1, active compounds read low 0.951 | locus YMR129W, active compounds read low 0.989 | locus YMR205C, strain PFK2, active compounds read low 0.978 | locus YMR223W, strain ubp8, active compounds read low 1.01 | locus YMR231W, strain pep5, active compounds read low 1 | locus YMR263W, strain SAP30, active compounds read low 1.01 | locus YMR307W, strain GAS1, active compounds read low 0.982 | locus YNL067W, strain RPL9B, active compounds read low 1.03 | locus YNL071W, strain lat1, active compounds read low 0.987 | locus YNL128W, strain TEP1, active compounds read low 1 | locus YNL183C, strain NPR1, active compounds read low 0.939 | locus YNL209W, strain ssb2, active compounds read low 0.988 | locus YNL233W, strain BNI4, active compounds read low 0.981 | locus YNL248C, strain rpa49, active compounds read low 1.03 | locus YNL250W, strain rad50, active compounds read low 1.01 | locus YNL271C, strain bni1, active compounds read low 1.01 | locus YNL298W, strain CLA4, active compounds read low 1.01 | locus YNL307C, strain MCK1, active compounds read low 1 | locus YNL322C, strain KRE1 (second series), active compounds read low 1.02 | locus YNR049C, strain mso1, active compounds read low 0.974 | locus YNR052C, strain pop2, active compounds read low 1.02 | locus YOL012C, strain htz1 0.728 | locus YOL147C, strain pex11, active compounds read low 1.01 | locus YOR001W, strain rrp6, active compounds read low 1.04 | locus YOR061W, strain CKA2, active compounds read low 1 | locus YOR069W, strain VPS5, active compounds read low 0.998 | locus YOR070C, strain gyp1, active compounds read low 0.996 | locus YOR080W, strain dia2, active compounds read low 1 | locus YOR083W, strain WHI5, active compounds read low 0.954 | locus YOR106W, strain vam3, active compounds read low 0.938 | locus YOR136W, strain idh2, active compounds read low 1.02 | locus YOR144C, strain elg1, active compounds read low 1.01 | locus YOR184W, strain ser1, active compounds read low 1 | locus YOR231W, strain MKK1, active compounds read low 0.991 | locus YOR265W, strain rbl2, active compounds read low 0.989 | locus YOR270C, strain vph1, active compounds read low 0.966 | locus YOR290C, strain snf2, active compounds read low 0.907 | locus YOR316C, strain cot1, active compounds read low 1.01 | locus YPL051W, strain arl3, active compounds read low 1.01 | locus YPL055C, strain LGE1, active compounds read low 0.993 | locus YPL078C, strain atp4, active compounds read low 0.953 | locus YPL106C, strain sse1, active compounds read low 0.976 | locus YPL240C, strain hsp82, active compounds read low 1 | locus YPL256C, strain CLN2, active compounds read low 0.946 | locus YPR119W, strain clb2, active compounds read low 1.01 | locus YPR141C, strain kar3, active compounds read low 1.02 | locus YPR163C, strain tif3, active compounds read low 1.01 | locus YPR167C, strain met16, active compounds read low 1.01 | strain wtn01, active compounds read low 1
